# In PubChem BioAssay (NCI):
# The panel holds about 79,000 compounds, 15% with a hit somewhere; the sample as a whole holds those more often. A number with no mark means an inactive call. Calls of active or inactive are those of the source. Rule as the data show it: active = growth inhibition above about 70%; inactive = the rest.
# What was measured:
# [1] = NCI Yeast Anticancer Drug Screen. Data for the rad50 strain (AID 155);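 also: 0% = growth of vehicle-only cultures of the same strain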; conditions: S. cerevisiae rad50 strain growth inhibition, stronger effect = higher value
# In short: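 Vehicle-treated cultures provide the reference for the growth inhibition reported for compound-exposed, repair-deficient yeast.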
# [2] = NCI Yeast Anticancer Drug Screen. Data for the mec2-1 strain (AID 157); conditions: S. cerevisiae mec2-1 strain, stronger effect = higher value
# In short: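 Compounds were applied to mec2-1 yeast cells. Their growth was then compared with that of vehicle-treated cultures to give growth inhibition.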
# [3] = NCI Yeast Anticancer Drug Screen. Data for the sgs1 mgt1 strain (AID 161);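 also: 0% = growth of cultures given vehicle only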; conditions: S. cerevisiae sgs1 mgt1 strain, stronger effect = higher value
# In short: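 Compounds are added to genetically altered yeast, and growth is compared with cultures given vehicle alone to give percent inhibition.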
# [4] = NCI Yeast Anticancer Drug Screen. Data for the cln2 rad14 strain (AID 165);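 also: 0% = growth equal to vehicle treated cultures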; conditions: S. cerevisiae cln2 rad14 strain, stronger effect = higher value
# In short: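 Strain: cln2 rad14 yeast, altered in cell cycle control and DNA damage repair. Read-out: growth inhibition vs vehicle.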
# [5] = NCI Yeast Anticancer Drug Screen. Data for the bub3 strain (AID 167); conditions: S. cerevisiae bub3 mutant strain, stronger effect = higher value
# In short: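 Mutant yeast screening strain plus compound; vehicle-treated cultures serve as the 0% inhibition reference.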
# [6] = NCI Yeast Anticancer Drug Screen. Data for the mlh1 rad18 strain (AID 175); conditions: S. cerevisiae mlh1 rad18 strain growth inhibition, stronger effect = higher value
# In short: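 A repair-deficient yeast strain is exposed to test compound, and growth is scored relative to vehicle-treated controls.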
# [7] = at 5.0 µM (retest, dose inferred, filed as 0.5)
# [8] = at 50.0 µM (retest, dose inferred, filed as 5.0)
structure (smiles),measurement,setting,value
CC(Cl)C(=O)OC(C)C(=O)O (configuration not stated),growth inhibition,[1]; at 50.0 µM,12.1%
same,growth inhibition,[2]; at 50.0 µM,17.1%
same,growth inhibition,[3]; at 50.0 µM,12.5%
same,growth inhibition,[4]; at 50.0 µM,8%
same,growth inhibition,[5]; at 50.0 µM,-2.7%
same,growth inhibition,[6]; at 50.0 µM,3.4%
CC(C)CCCC(C)[C@H]1CCC2[C@@H]3CCC4Cc5nc6c(nc5C[C@]4(C)C3CC[C@@]21C)CC1CC[C@@H]2C(CC[C@@]3(C)C2CC[C@@H]3O)[C@@]1(C)C6 (some centres not stated),growth inhibition,[1]; at 50.0 µM,-7.05%
same,growth inhibition,[2]; at 50.0 µM,-37.7%
same,growth inhibition,[3]; at 50.0 µM,-12%
same,growth inhibition,[4]; at 50.0 µM,-7.9%
same,growth inhibition,[5]; at 50.0 µM,12.8%
same,growth inhibition,[6]; at 50.0 µM,7.95%
CCCCC(CC)COP(OCC(CC)CCCC)OCC(CC)CCCC.[Br][Hg][Br] (configuration not stated),growth inhibition,[1]; at 50.0 µM,4.55%
same,growth inhibition,[2]; at 50.0 µM,-3.1%
same,growth inhibition,[3]; at 50.0 µM,-10.8%
same,growth inhibition,[4]; at 50.0 µM,-8.25%
same,growth inhibition,[5]; at 50.0 µM,-8.95%
same,growth inhibition,[6]; at 50.0 µM,-6.4%
O=[N+]([O-])/C=C/c1ccc([N+](=O)[O-])cc1,growth inhibition,[1]; [7],96% (active)
same,growth inhibition,[1]; [8],99% (active)
same,growth inhibition,[2]; [7],81% (active)
same,growth inhibition,[2]; [8],100% (active)
same,growth inhibition,[3]; [7],99% (active)
same,growth inhibition,[3]; [8],100% (active)
same,growth inhibition,[4]; [7],31%
same,growth inhibition,[4]; [8],99% (active)
same,growth inhibition,[5]; [7],94% (active)
same,growth inhibition,[5]; [8],100% (active)
same,growth inhibition,[6]; [7],15%
same,growth inhibition,[6]; [8],99% (active)
CCOP(=O)(OCC)C(C#N)OC(C)(C)C (configuration not stated),growth inhibition,[1]; at 50.0 µM,4.4%
same,growth inhibition,[2]; at 50.0 µM,20.4%
same,growth inhibition,[3]; at 50.0 µM,12.2%
same,growth inhibition,[4]; at 50.0 µM,-0.25%
O=[N+]([O-])/C=C/c1cccc([N+](=O)[O-])c1,growth inhibition,[1]; [7],98% (active)
same,growth inhibition,[1]; [8],99% (active)
same,growth inhibition,[2]; [7],99% (active)
same,growth inhibition,[2]; [8],100% (active)
same,growth inhibition,[3]; [7],100% (active)
same,growth inhibition,[3]; [8],100% (active)
same,growth inhibition,[4]; [7],35%
same,growth inhibition,[4]; [8],99% (active)
same,growth inhibition,[5]; [7],97% (active)
same,growth inhibition,[5]; [8],100% (active)
same,growth inhibition,[6]; [7],-9%
same,growth inhibition,[6]; [8],99% (active)
CC(C)[C@]12O[C@H]1[C@@H]1O[C@]13[C@]1(O[C@H]1C[C@H]1C4=C(CC[C@@]13C)C(=O)OC4)[C@@H]2O,growth inhibition,[1]; at 50.0 µM,4.6%
same,growth inhibition,[2]; at 50.0 µM,2.9%
same,growth inhibition,[3]; at 50.0 µM,-20.1%
same,growth inhibition,[4]; at 50.0 µM,-5.1%
same,growth inhibition,[5]; at 50.0 µM,-17.2%
C1=[N+]2CCCC2Cc2ccc3ccccc3c21 (configuration not stated),growth inhibition,[1]; at 50.0 µM,-17.8%
same,growth inhibition,[2]; at 50.0 µM,-6.1%
same,growth inhibition,[3]; at 50.0 µM,-4.15%
same,growth inhibition,[4]; at 50.0 µM,-16.4%
same,growth inhibition,[5]; at 50.0 µM,-4.6%
COc1ccccc1N=Nc1cccc[c]1[Hg][Cl],growth inhibition,[1]; at 50.0 µM,98.2% (active)
same,growth inhibition,[2]; at 50.0 µM,99% (active)
same,growth inhibition,[3]; at 50.0 µM,98.7% (active)
same,growth inhibition,[4]; at 50.0 µM,98.7% (active)
same,growth inhibition,[5]; at 50.0 µM,98% (active)
same,growth inhibition,[6]; at 50.0 µM,98.3% (active)
C/C(=N\N=C(\[Se])N(C)C)c1ccccn1,growth inhibition,[1]; at 50.0 µM,86.9% (active)
same,growth inhibition,[2]; at 50.0 µM,89.9% (active)
same,growth inhibition,[3]; at 50.0 µM,89.7% (active)
same,growth inhibition,[4]; at 50.0 µM,89.3% (active)
same,growth inhibition,[5]; at 50.0 µM,87.1% (active)
